# Bioassay records deposited in PubChem by National Center for Advancing Translational Sciences (NCATS).
# VDR inhibitor = Inhibitors of the vitamin D receptor (VDR): qHTS; Potency, µM, for the others: max response, negative = inhibition, usual class: inhibitors; Vitamin D3 receptor (Homo sapiens), P11473; AID 504847, 2011; hit rate 0.93% among 400,000; VDR-SRC2-3 peptide fluorescence polarization, 2 h
#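 Fluorescence polarization assay measuring small-molecule disruption of VDR binding to the coregulator peptide SRC2-3. Compounds were pin-transferred (23 nl) into the reagent mix and incubated 2 h at room temperature before reading.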
# ALOX12 inh = Primary qHTS assay for inhibitors of human arachidonate 12S-lipoxygenase (ALOX12): Round 2; Polyunsaturated fatty acid lipoxygenase ALOX12 (Homo sapiens), P18054; purified 12hLO, xylenol orange hydroperoxide absorbance; Potency, µM (titrated, usually from 108 µM), without a hit: at the top dose activity change, negative = inhibition, most hits filed as inhibitors; hit rate 1.1% among 580,000
#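 Hydroperoxide product was detected by ferrous iron/xylenol orange as the 573 to 405 nm absorbance ratio. Arachidonic acid at 40 uM (final) was turned over for 30 min at room temperature by 150 nM human 12hLO, pH 7.0 Hepes buffer, after 15 min compound preincubation.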
# KAT2A inh = qHTS Assay for Inhibitors of GCN5L2. GCN5L2 HAT assay, ThioGlo1 CoA-SH fluorescence. AID 504327, 2011. Potency, µM (titrated, usually from 58.9 µM), for the others: at the top dose activity change, negative = inhibition, actives largely listed as inhibitors. hit rate 0.21% among 390,000
#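 Free CoA generated was detected with ThioGlo1 (50uM) fluorescence at Ex340nm/Em540nm, read immediately and after 20 min at room temperature. Enzyme, 20 nM in HEPES pH 7.5 buffer, saw compounds 15 min before adding 75uM H3(1-25) peptide and 70uM acetyl-CoA.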
# PLK1 PBD block = qHTS for Inhibitors of PLK1-PDB (polo-like kinase 1 - polo-box domain): Primary Screen; Serine/threonine-protein kinase PLK1 (Homo sapiens), P53350; Plk1 PBD binding of FITC phosphopeptide, fluorescence polarization; Potency, µM, without a hit: max response, negative = inhibition, hits mostly inhibitors; hit rate 2.8% among 360,000; AID 720504, 2013; further: series mostly up to about 57 µM; nearly all actives have a fitted effect of over 65% in size
# Target sequence (P53350 whole entry, looked up, the tested form may be a part): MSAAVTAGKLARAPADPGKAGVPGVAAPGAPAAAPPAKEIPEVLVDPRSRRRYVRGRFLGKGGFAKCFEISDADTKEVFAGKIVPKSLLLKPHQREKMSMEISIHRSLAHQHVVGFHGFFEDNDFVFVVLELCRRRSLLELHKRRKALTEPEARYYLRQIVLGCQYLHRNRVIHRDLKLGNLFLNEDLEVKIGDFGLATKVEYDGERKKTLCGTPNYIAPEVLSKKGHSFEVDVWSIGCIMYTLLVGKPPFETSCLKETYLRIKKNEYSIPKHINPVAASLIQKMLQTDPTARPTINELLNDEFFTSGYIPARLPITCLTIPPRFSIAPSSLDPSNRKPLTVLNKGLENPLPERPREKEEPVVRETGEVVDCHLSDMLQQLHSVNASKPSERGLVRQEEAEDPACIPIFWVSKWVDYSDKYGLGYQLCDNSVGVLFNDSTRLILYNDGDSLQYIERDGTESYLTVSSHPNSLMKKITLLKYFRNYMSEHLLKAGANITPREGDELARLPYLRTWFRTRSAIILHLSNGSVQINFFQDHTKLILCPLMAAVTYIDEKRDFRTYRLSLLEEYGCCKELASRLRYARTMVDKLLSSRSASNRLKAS
# * = called active by the depositor; ? = inconclusive; · = no result given; ! = not confirmed by another sample; [ ] = dose if it differs, or a comment. Sampled rows, rich in hits. Any-hit rate of the full collection: about 3%. The call rests on the fitted dose curve; in most records, active means well fitted curve in the direction sought with a large enough effect; inconclusive means small, poorly fitted or top-dose-only effect, or another doubt; inactive means no such curve, though single readings can be large; an effect the other way counts as inactive or inconclusive. On the % scale 0 is the no-effect control and ±100 the full control effect; potency means the concentration at half of the fitted maximal effect.
SMILES,VDR inhibitor,ALOX12 inh,KAT2A inh,PLK1 PBD block
CC(=O)c1cccc(Nc2nc(-c3cccc(C)c3)nc3ccccc23)c1,18%,6.3µM*,-19%,·
c1ccc(CN2CCC[C@H]2c2nc(-c3ccc(OC4CCCCC4)nc3)no2)nc1,·,65%[176 µM],·,·
CC(C)Oc1ccc(Br)cc1/C=N/O,·,-26%,·,·
Cc1c(C)c2cc3c(c(C)c2oc1=O)OCN(CCc1ccc(F)cc1)C3,-6%,-14%,-16%,·
CNc1ccc(-c2nc3ccccc3s2)cc1,11µM*,·,-15%,·
COc1ccccc1NC(=O)CCC(=O)Nc1cc(OC)c(NC(=O)c2cccs2)cc1OC,?,-32%,-4%,27µM*
CC1CN(Cc2ccc(Cl)cc2Cl)CC(C)O1 (stereo not given),-4%,0.63µM*,0%,-1%
CCOC(=O)c1nn(-c2ccccc2)c(=O)c2c(NC(C)=O)scc12,-7%,-14%,-2%,-10%
Cc1noc2nc(-c3ccccc3F)cc(C(=O)NCc3ccccc3F)c12,·,5%,·,·
O=C(Nc1cccc(O)c1)c1cc(=O)[nH]c2ccccc12,·,-11%,·,·
Cc1cc(C)n(CC(=O)Nc2ccccc2)n1,0%,-5%,21%,21µM*
CCNC(=O)c1ccccc1-c1nc(-c2ccccc2Cl)no1,-27%,0%,-2%,12µM*
O=C(c1cnccn1)N1CCC2(CCCN(c3cccc(-c4ccccc4)c3)C2)CC1,35µM*,?,-21%,·
CCCc1cc(-c2n[nH]c(=S)n2-c2cccc(C)c2)cs1,-8%,45µM*,2%,?
COc1ccccc1C(=O)Oc1ccc(Cl)cc1,·,15%,·,·
COc1ccccc1NS(=O)(=O)c1ccc(O)cc1,-17%,0%,2%,3.4µM*
CC(=O)NNC(=S)Nc1ccc(Cl)cc1Cl,·,-4%,·,·
Cc1ccc(NC(=O)N2CCCC(c3noc(COc4ccccc4)n3)C2)cc1C (stereo not given),·,-14%,·,·
CC1=C(C(=O)OCC2CCCO2)C(c2ccccc2)C2=C(CCCC2=O)N1 (stereo not given),4%,-28%,-8%,6%
CCCSc1nnc(CSc2nc(C)cc(C)n2)n1C,-25%,0%,-8%,21µM*
COc1cc(/C=C/C(=O)c2ccc(C)cc2)ccc1OCC#N,50µM*,-26%,-13%,-1%
COc1ccc2[nH]c3c(=O)n(Cc4ccc(C(=O)N5CCCC5)cc4)c(=S)[nH]c3c2c1,?,?,-5%,24µM*
Cc1cccc[n+]1CCCCCCCCCC[n+]1ccccc1C,16%,14µM*!,-6%,5%
CCN(CC)S(=O)(=O)c1ccc(Cl)c(C(=O)N2CCCC2C(=O)O)c1 (stereo not given),·,-2%,·,·
CCNc1ccc(S(=O)(=O)N(CC)CC)cc1NC(=O)c1ccccc1F,·,-23%,·,·
SMILES,VDR inhibitor,ALOX12 inh,KAT2A inh,PLK1 PBD block
COc1ccc(Cl)cc1NC(=O)CN(C1CCCCC1)S(C)(=O)=O,3%,-6%,-18%,30µM*
CCc1nc2nc(C)c(NS(=O)(=O)c3cccs3)c(=O)n2[nH]1,-9%,6.3µM*,-16%,-11%
S=c1[nH]nc(-c2ccccn2)n1/N=C/c1ccc(Cl)cc1,-9%,28µM*,-6%,-27%
Cc1cc(C)c(S(C)(=O)=O)c(=O)[nH]1,11%,14%,0%,-16%
c1ccc2c(c1)OCCc1c-2[nH]c2ccccc12,5%,?,3%,-1%
N#Cc1ccc(/C=N/Nc2cccc(Cl)c2)cc1,·,2.5µM*,·,·
COc1ccc(C(=O)Nc2ccccc2C(=O)NC(C)C)cc1OC,?,0%[57.4 µM],19%,27µM*
Cc1cccc(NC(=O)CO/N=C/c2ccc3c(c2)OCO3)c1,-11%,?,-6%,-5%
O=C(O)Cn1ccc2cc(OCc3cccc(-c4ccc(F)cc4F)c3)cnc21,·,35µM*,·,·
CCCc1[nH][nH]c(=O)c1C(c1cccc(Cl)c1)C(C#N)C#N (stereo not given),-25%,3%,-6%,11µM*
COc1cccc(NC(=O)CSC(N)=O)c1,22µM*,?,-23%,-6%
N#Cc1c(-c2ccccc2)cc(-c2cccs2)nc1SCC(=O)O,?,?,-2%,27µM*
C=C1C(=O)OC2C=C(C)CCC=C(C)CCC12 (stereo not given),40µM*,-21%[57.4 µM],-21%,·
CC[C@@]1(c2cccc(C)c2)C(=O)N(C(=O)OC)N1C(=O)OC,?,7%,1%,9.5µM*
CN1CCN(C(c2ccc(C(F)(F)F)cc2)c2ccc3cccnc3c2O)CC1 (stereo not given),32µM*,18µM*,-1%,3.8µM*
CC(C)CN(C(=O)Cn1cnc2c1c(=O)n(C)c(=O)n2C)c1nc2ccccc2s1,·,12%,·,·
COc1ccc([C@H]2CC(=O)C[C@@H](CCn3cc(-c4cccnc4)nn3)O2)cc1,·,-10%,·,-8%
COC(=O)/C=C/C(C)=C/C=C/C(C)=C/C=C/C=C(C)/C=C/C=C(C)/C=C/C(=O)O,89µM*,·,-5%,·
CC(C)=CC(=O)Nc1ccccc1SCc1ccsc1,·,26%,·,·
COc1cncc(Nc2cnc3ccc(-c4ccc(F)cc4)nn23)c1,·,52%[176 µM],·,·
CC(C)C(=O)Nc1ccc(NC(=O)Nc2cccc(Cl)c2)cc1,·,-4%,·,·
COC(=O)c1c(-c2ccc(OC)cc2)oc2ccc(-c3ccc(OC)nc3)cc12,-3%,2%,1%,-15%
CN(C)S(=O)(=O)c1ccc(C(=O)Oc2cc(=O)[nH]c3ccccc23)cc1,-13%,23%,-5%,8.4µM*
COc1cccc2cc(-c3ccc(OCC(=O)NCCN4CCOCC4)cc3)c(=O)oc12,·,-6%,·,·
CCN(CCCNC(=O)CSc1cc(=O)n(C)c2ccccc12)c1ccccc1,-5%,-5%,2%,·
SMILES,VDR inhibitor,ALOX12 inh,KAT2A inh,PLK1 PBD block
CN(Cc1ccco1)c1nc(-c2ccccc2C(F)(F)F)nc2ccccc12,35µM*,?,-18%,·
C/C=C/Cn1c(SCc2ccccc2)nc2c1c(=O)[nH]c(=O)n2C,?,0%,-1%,24µM*
CNC(=O)CNC(=O)c1ccc(F)cc1Br,·,9%,·,·
N#Cc1cccc(-c2nccc(-n3ccnc3)n2)c1,50µM*,25µM*,-19%,·
CCOc1ccc(-c2nc(N)ncc2Oc2ccc(OC)cc2)c(O)c1,11%,16µM*,-10%,2%
O=c1oc2cc(O)ccc2cc1-c1nnc(Nc2cccc(Cl)c2)s1,·,-6%,·,·
Cc1ccccc1-c1nccc(Nc2ccc(F)cc2)n1,-12%,-16%,-15%,·
Clc1ccccc1Cc1nc(-c2ccc(OC3CCNC3)cc2)no1 (stereo not given),·,-3%,·,·
